Laboratory results: PubChem BioAssay (EPA / NIEHS)
Results filed as inconclusive are left out. Active and inactive are the calls of the source. Rule for the calls, unless noted: active = hit-call score of the fitted dose curve at least 0.9, where 1 is the maximum; inactive = score below 0.9.

Key:
[1] = IUF_NPC1_cytotoxicity_72hr: Cytotoxicity Assessment at 72 hours in the Leibniz Research Institute for Environmental Medicine (IUF) Neural Progenitor Cell Proliferation Assay (NPC1) (AID 2284332; active = hit-call score of the fitted dose curve at least 0.9, where 1 is the maximum;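 note: rising LDH signal means more cytotoxicity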)
Outline: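 Single human fetal cortex neural progenitor spheres (GW 16-19, 0.25-0.35 mm) in EGF/FGF proliferation medium were exposed to compound for 72 h at 37C without renewal. Medium LDH release was read as resorufin fluorescence and fitted as gain-of-signal.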

[2] = CCTE_Mundy_HCI_iCellGluta_NOG_NeuronCount: CCTE's Neurite Outgrowth Assay in iCellGluta cells for Neuron Count, Mundy Lab (AID 2284340; active = hit-call score of the fitted dose curve at least 0.9, where 1 is the maximum;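 note: cells fixed about 48 h after compound addition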)
Outline: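 Neuron count read by automated high-content imaging of Hoechst 33342 and betaIII-tubulin/Alexa Fluor-488 labelling in human iPSC glutamatergic neurons. Activity fitted relative to DMSO.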

[3] = CCTE_Mundy_HCI_iCellGluta_NOG_NeuriteCount: CCTE's Neurite Outgrowth Assay in iCellGluta cells for Neurite Count, Mundy Lab (AID 2284342; active = hit-call score of the fitted dose curve at least 0.9, where 1 is the maximum;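 note: chemical exposure about 48 hours starting 2 hours after plating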)
[4] = tested on: SERPINA7 (gene 6906); assay: CCTE_GLTED_hTBG: CCTE's human Thyroxine-binding Globulin (TBG) Inhibition Assay, Great Lakes Toxicology and Ecology Division (GLTED) Lab (AID 2284343; active = hit-call score of the fitted dose curve at least 0.9, where 1 is the maximum;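 note: active chemicals lower fluorescence versus DMSO baseline by displacing probe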)
Outline: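 Cell-free binding assay in which human TBG is incubated with test chemical for 2 hours and displacement of the fluorescent probe ANSA is read at 380 nm excitation/475 nm emission. Activity is fitted against DMSO as the negative control.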

[5] = Tanguay_ZF_120hpf_MO24: Oregon State University Tanguay Lab 24 Hour Post-fertilization zebrafish Assay for Mortality (AID 2284389)
Outline: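 Dechorionated wild-type zebrafish embryos, 1 per well, statically exposed from 6 hpf at 28C, 0.64% DMSO final. Mortality scored as binary present/absent at 24 hpf by brightfield microscopy, relative to DMSO.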

[6] = Tanguay_ZF_120hpf_DP24: Oregon State University Tanguay Lab 24 Hour Post-fertilization zebrafish Assay for Delayed Development (AID 2284390)
Outline: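 Dechorionated 5D wild-type zebrafish embryos exposed statically from 6 hpf, one per well, 0.64% DMSO final, 28 C, sealed and dark. Developmental progression scored at 24 hpf by brightfield as binary present/absent; dead embryos excluded.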

[7] = Tanguay_ZF_120hpf_CRAN: Oregon State University Tanguay Lab 120 Hour Post-fertilization zebrafish Assay for Craniofacial Malformation (AID 2284397)
Outline: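 Dechorionated Tropical 5D wild-type zebrafish embryos, one per well, were statically exposed from 6 to 120 hpf at 28C in 0.64% DMSO, with 5uM trimethyltin chloride as positive control. Craniofacial malformation was scored present/absent by brightfield microscopy, relative to DMSO.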

[8] = Tanguay_ZF_120hpf_AXIS: Oregon State University Tanguay Lab 120 Hour Post-fertilization zebrafish Assay for Axial Malformation (AID 2284398)
Outline: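 Dechorionated 5D wild-type zebrafish embryos exposed statically, one per well, from 6 to 120 hpf at 28C, 0.64% DMSO. Axial malformation scored as present/absent by brightfield microscopy at 120 hpf; dead embryos not scored.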

[9] = Tanguay_ZF_120hpf_MUSC: Oregon State University Tanguay Lab 120 Hour Post-fertilization zebrafish Assay for Muscle Malformation (AID 2284401)
Outline: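 Dechorionated Tropical 5D wild-type zebrafish embryos exposed statically from 6 to 120 hpf at 28C, one per well, in 0.64% DMSO. Muscle malformation scored present/absent by brightfield microscopy at 120 hpf, fitted against DMSO.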

[10] = Tanguay_ZF_120hpf_TCHR: Oregon State University Tanguay Lab 120 Hour Post-fertilization zebrafish Assay for Touch Responsive (AID 2284403)
Outline: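 Dechorionated Tropical 5D wild-type zebrafish embryos, one per well from 6 hpf, were statically exposed to 120 hpf at 28 °C (0.64% DMSO). Touch response was scored present/absent at 120 hpf and not scored in dead larvae.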

[11] = CCTE_Padilla_ZF_Score.Craniofacial: CCTE's 144 Hour Post-fertilization zebrafish Assay Score for Craniofacial Malformation, Padilla Lab (AID 2284405)
Outline: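 Wild-type zebrafish embryos (with chorions), one per well in 10% Hanks', were dosed at 6–8 hpf in sealed plates and kept at 26C. They were rinsed at 5 dpf. At 6 dpf two blinded assessors scored craniofacial malformations by brightfield stereomicroscopy.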

[12] = CCTE_Padilla_ZF_Score.Edema: CCTE's 144 Hour Post-fertilization zebrafish Assay Score for Edema Malformation, Padilla Lab (AID 2284406)
Outline: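 Wild-type zebrafish embryos, one per well in Hanks' solution, dosed at 6-8 hpf, sealed and reared at 26C on a 14:10 h cycle; rinsed on 5 dpf. At 6 dpf, blinded assessors scored edema by stereomicroscopy.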

[13] = VALA_TUBHUV_Antagonist_TubuleLength: VALA Sciences human Umbilical Vein Endothelial Tubule Formation (TUBHUV) Antagonism Assay (AID 2284325; active = hit-call score of the fitted dose curve at least 0.9, where 1 is the maximum)
Outline: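 HUVEC–HDF co-culture (1:3) pre-grown 3 days with 10 ng/ml VEGF, then 3 days with compound plus VEGF. Fixed, nuclear and CD31 stained; total tubule length by imaging versus 0.1% DMSO; suramin 100 uM positive control.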

[14] = VALA_TUBHUV_Agonist_TubuleLength: VALA Sciences human Umbilical Vein Endothelial Tubule Formation (TUBHUV) Agonism Assay (AID 2284337; active = hit-call score of the fitted dose curve at least 0.9, where 1 is the maximum)
Outline: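 HUVEC co-cultured with fibroblasts (1:3) 3 days in 10 ng/ml VEGF, then 3 days with compound plus VEGF; 0.1 % DMSO neutral control. Fixed, nuclear and CD31 stained; tubule length by fluorescence imaging.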

[15] = VALA_TUBIPS_Agonist_CellCount: Viability Assessment in the VALA Sciences human iPS-derived Endothelial Tubule Formation (TUBIPS) Agonism Assay (AID 2284338; active = hit-call score of the fitted dose curve at least 0.9, where 1 is the maximum)
Protocol: VALA_TUBIPS_Agonist is a cell-based, multiplexed assay that uses human iPS-derived endothelial cells (iPSC). Measurements were taken 72 hours after chemical dosing in a 96-well plate.VALA_TUBIPS_Agonist_CellCount is the one of two assay components measured from the VALA_TUBIPS_Agonist assay. It is designed to make measurements of viability, a form of viability reporter, as detected with fluorescence intensity signals by HCS Fluorescent Imaging technology. Data from the assay component VALA_TUBIPS_Agonist_CellCount was analyzed at the endpoint, VALA_TUBIPS_Agonist_CellCount, in the positive analysis fitting direction relative to DMSO as the negative control and baseline of activity. Using a type of viability reporter, loss-of-signal activity can be used to understand viability. To generalize the intended target to other relatable targets, this assay endpoint is annotated to the cell cycle intended target family, where the subfamily is cell count.
This HUVEC-HDF assay was designed to detect chemical suppression of tubulogenesis, i.e. antagonism. To measure tubulogenesis antagonism, HUVEC cells were co-cultured with HDF cells at a 1:3 ratio for 3-days in 10 ng/ml VEGF (i.e., favorable conditions with growth factors), then changed to assay medium containing 10 ng/ml VEGF and ToxCast compounds for an additional 3-day period. […]

[16] = TAMU_PeakParms_SingleDonor1434_Asystole: Texas A&M University (TAMU) 1.5-hr Human Induced Pluripotent Stem Cell (iPSC)-derived Cardiomyocytes Calcium (Ca+2) Flux Assay for Cardiotoxicity: Asystole (quiescence of beating) (AID 2284328; active = hit-call score of the fitted dose curve at least 0.9, where 1 is the maximum)
Outline: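 Average Ca2+-flux peak frequency (beats/s) was recorded in single-donor iPSC-derived cardiomyocytes after 90 min exposure (0.2–100 uM final, 0.5% DMSO). Asystole POD set as EC95 against DMSO, no preprocessing.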

[17] = tested on: Brachyury (BRA) Protein Expression, Deisenroth Lab, TBXT (gene 6862); assay: CCTE_Deisenroth_DEVTOX-GLR_legacy_Bra: (Legacy) CCTE's DevTox GLR-Endo Assay Evaluation of Brachyury (BRA) Protein Expression, Deisenroth Lab (AID 2284329)
Outline: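 Human pluripotent RUES2-GLR line was exposed twice during 48 h differentiation to a 10-point series, 1 nM - 200 uM. Fraction of Bra-positive cells was scored by imaging against pluripotent baseline and fitted after 0.2% DMSO subtraction.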

[18] = CCTE_Deisenroth_DEVTOX-GLR_legacy_CellCount: (Legacy) Viability Assessment in CCTE's DevTox GLR-Endo Assay, Deisenroth Lab (AID 2284331); conditions: actives raise or lower the signal
Outline: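 Nuclei count by fluorescence high-content imaging (5 fields/well) after 48 h differentiation of RUES2-GLR cells. Two exposures, 24 h apart; 1 nM - 200 uM series; n=4. Bidirectional fit vs DMSO.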

[19] = tested on: SRY-box transcription factor 17 (SOX17) Protein Expression, Deisenroth Lab, SOX17 (gene 64321); assay: CCTE_Deisenroth_DEVTOX-GLR_legacy_Sox17: (Legacy) CCTE's DevTox GLR-Endo Assay Evaluation of SRY-box transcription factor 17 (SOX17) Protein Expression, Deisenroth Lab (AID 2284341); conditions: actives raise or lower the signal
Outline: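 RUES2-GLR human pluripotent cells, seeded 24 h, then differentiated 48 h in defined media with two chemical exposures 24 h apart (1 nM - 200 uM, 10 points). Sox17+ fraction from high-content fluorescence imaging; bidirectional fit versus 0.2% DMSO.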

[20] = tested on: SRY-box transcription factor 2 (SOX2) Protein Expression, Deisenroth Lab, SOX2 (gene 6657); assay: CCTE_Deisenroth_DEVTOX-GLR_legacy_Sox2: (Legacy) CCTE's DevTox GLR-Endo Assay Evaluation of SRY-box transcription factor 2 (SOX2) Protein Expression, Deisenroth Lab (AID 2284346)
Outline: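 hPSC RUES2-GLR, 384-well; 24 h seed → 48 h endoderm differentiation, 2 doses q24h, 1 nM–200 uM. Fix, nuclear dye, 5 fields/well. Sox2+ cells/cell count; cell positive if >5x BMAD over endoderm ctrl; gain direction vs DMSO.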

Measured: AC50

CCOc1ccc(C(C)(C)COCc2cccc(Oc3ccccc3)c2)cc1
inactive: [1] | [2] | [3] | [4]

O=S(=O)(F)C(F)(F)C(F)(F)C(F)(F)C(F)(F)C(F)(F)C(F)(F)C(F)(F)C(F)(F)F
inactive: [5] | [6] | [7] | [8] | [9] | [10] | [11] | [12]

O=C(O)C(F)(OC(F)(F)C(F)(F)C(F)(F)F)C(F)(F)F (stereo not drawn)
inactive: [1] | [2] | [3] | [5] | [6] | [7] | [8] | [9] | [10] | [11] | [12]

CC(O)C(F)(F)C(F)(F)F (stereo not drawn)
inactive: [5] | [6] | [7] | [8] | [9] | [10] | [11] | [12]

OCC(F)(F)OC(F)(F)C(F)(F)OC(F)(F)C(F)(F)OC(F)(F)F
active: [11] 20.2 µM | [12] 73.7 µM
inactive: [2] | [3] | [5] | [6] | [7] | [8] | [9] | [10]

Cc1ccc(N)cc1N
inactive: [13] | [15]
active: [14] 7.57 µM

O=P(Oc1ccccc1)(Oc1ccccc1)Oc1ccccc1
inactive: [16] | [1]
active: [4] 3.18 µM

CCC1(c2ccccc2)C(=O)N=C(O)NC1=O (stereo not drawn)
inactive: [16]

O=P1(N(CCCl)CCCl)NCCCO1 (stereo not drawn)
inactive: [17] | [18] | [19] | [20]

COC(=O)C(F)(F)C(F)(F)OC(F)(C(F)(F)F)C(F)(F)OC(F)=C(F)F (stereo not drawn)
inactive: [6] | [7] | [8] | [9] | [10] | [11] | [12]
active: [4] 22.3 µM | [5] 21.4 µM

OCC(F)(F)OC(F)(F)C(F)(F)OC(F)(F)CO
inactive: [5] | [6] | [7] | [8] | [9] | [10] | [11] | [12]

CCCN(CCC)c1c([N+](=O)[O-])cc(C(C)C)cc1[N+](=O)[O-]
active: [4] 11.7 µM

C=CC(=O)OCC(F)(F)C(F)F
inactive: [3] | [5] | [7] | [10] | [11]
active: [6] 45.3 µM | [8] 54.6 µM | [9] 54.6 µM | [12] 8.88 µM

CO/N=C(/C(=O)OC)c1ccccc1COc1ccccc1C
active: [2] 31.4 µM | [3] 28.7 µM | [4] 34.2 µM
inactive: [1]
